{"source": "ChEMBL document CHEMBL4513160", "about": "“CO-ADD screening of MMV (CH) - Small Polar Library”", "note": "Screen size: about 23,000 compounds; about 30 (0.1%) showed an effect of 50% or more. The sample as a whole holds a higher share of strong results than the screen did. Results with a measured potency or affinity are listed apart."}
{"system": "Pseudomonas aeruginosa", "details": "Concentration 300 ug.mL-1; ASSAY_TEST Inhibition of Bacterial Growth; detection method Absorption (OD600); MEDIA CAMHB; plate type 384well; NBS; CORNING #3640; time 18 hr", "units": {"Inhibition": "%"}}
{"smiles": "N[C@H]1CCCNC1=O", "Inhibition": 19.57}
{"smiles": "CCc1nc(CNC(=O)C2CCCO2)cs1", "note": "(stereo not drawn)", "Inhibition": 6.65}
{"smiles": "CCS(=O)(=O)NC1CCN(C(=O)c2cccc(F)c2)C1", "note": "(stereo not drawn)", "Inhibition": 13}
{"smiles": "Cc1noc(CN(C)CCC2CCOCC2)n1", "Inhibition": -10.62}
{"smiles": "O=C(NCc1ccc2c(c1)OCCCO2)c1cscn1", "Inhibition": 14.64}
{"smiles": "NC1CC(=O)Nc2ccccc21", "note": "(stereo not drawn)", "Inhibition": 18.18}
{"smiles": "CC(C)C[C@@H](N)C(=O)NCc1ccc2nsnc2c1", "Inhibition": 6.42}
{"smiles": "CC(C)C(=O)NC1CCCNC1", "note": "(stereo not drawn)", "Inhibition": -0.49}
{"smiles": "N#Cc1ccc(NCc2ccccc2F)nc1", "Inhibition": 16.68}
{"smiles": "Cn1cnnc1CCNC(=O)c1cc(Cl)c(Cl)n1C", "Inhibition": 15.17}
{"smiles": "COCCC(=O)c1ccc(F)cc1", "Inhibition": 19.26}
{"smiles": "CCN1CCCC1CNC(=O)c1c[nH]nn1", "note": "(stereo not drawn)", "Inhibition": 16.01}
{"smiles": "Cc1cc(C)cc(NC(=O)CNCCCO)c1", "Inhibition": 5.1}
{"smiles": "NC1CCCc2c(F)cccc21", "note": "(stereo not drawn)", "Inhibition": 23.88}
{"smiles": "Fc1ccc2nc(N3CCCNCC3)oc2c1F", "Inhibition": 33.45}
{"smiles": "Cc1n[nH]c(C)c1NC(=O)C(C)CN", "note": "(stereo not drawn)", "Inhibition": 18.11}
{"smiles": "CN(Cc1ccc2c(c1)OCO2)C(=O)c1cncs1", "Inhibition": 25.32}
{"smiles": "COC(=O)c1ccc(=O)n(CC(=O)NCCC(C)C)c1", "Inhibition": 4.64}
{"smiles": "O=C(NCCOc1ncccc1Cl)c1cscn1", "Inhibition": 13.9}
{"smiles": "COc1ccc(CN2C[C@H](O)[C@@H](N(C)C)C2)c(C)c1C", "Inhibition": 27.33}
{"smiles": "Cc1cc(C(=O)N2C[C@H](C3CC3)[C@@H](N)C2)ccc1O", "Inhibition": 1.32}
{"smiles": "CC1CCN(CCNC(=O)c2cnccn2)CC1", "Inhibition": -12.84}
{"smiles": "CNCCN1CCOC(C)(C)C1", "Inhibition": 9.7}
{"smiles": "NS(=O)(=O)c1ccc(NC(=O)Cn2ccnc2)cc1", "Inhibition": 5.95}
{"smiles": "Cc1cc(C(=O)O)cc(N2C[C@H](C3CC3)[C@@H](N)C2)n1", "Inhibition": -2.3}
{"smiles": "CC(SCCN1CCOCC1)C(=O)N(C)C(C)C", "note": "(stereo not drawn)", "Inhibition": 5.48}
{"smiles": "N#Cc1ccc(Br)o1", "Inhibition": 8.03}
{"smiles": "Cc1cccc(C)c1-n1nnnc1SCC(N)=O", "Inhibition": 21.56}
{"smiles": "CNC(=O)C1CCN(CCCOc2ccccc2)CC1", "Inhibition": 24.15}
{"smiles": "CCCNC(=O)CCNC(=O)NCC", "Inhibition": 0.02}
{"smiles": "CCc1ccc(C(=O)NC2CNC[C@@H]2OC)o1", "note": "(stereo partly drawn)", "Inhibition": 36.32}
{"smiles": "NCC1(CCO)CCOC1", "note": "(stereo not drawn)", "Inhibition": 6.83}
{"smiles": "COc1cccc(-c2ccc(CNS(N)(=O)=O)cc2)c1", "Inhibition": 23.3}
{"smiles": "O=C(NCC1CCNCC1)c1ccncc1", "Inhibition": 12.69}
{"smiles": "CCN(CCn1cccn1)C(=O)CNC(=O)N(C)C", "Inhibition": -8.78}
{"smiles": "CCN(c1ccccc1)S(N)(=O)=O", "Inhibition": 5.95}
{"smiles": "COc1c(C)cnc(CNC(=O)CSC)c1C", "Inhibition": 1.37}
{"smiles": "CN1CCC(NC(=O)CSCc2cccs2)CC1", "Inhibition": 12.03}
{"smiles": "CNC(=O)NC1CN(C(=O)OC(C)(C)C)C1", "Inhibition": -6.26}
{"smiles": "CN(C)CCCOc1cccc(CN2CC(O)C2)c1", "Inhibition": 2}
{"smiles": "OC1(CNCc2ccccn2)CCc2ccccc21", "note": "(stereo not drawn)", "Inhibition": 24.9}
{"smiles": "Cc1c(Cl)cccc1C(=O)NC(C)c1nnnn1C", "note": "(stereo not drawn)", "Inhibition": 8.95}
{"smiles": "Cc1cc(N(C)C)n2nccc2n1", "Inhibition": -18.53}
{"smiles": "CCN(CC)C(=O)COc1ccc(C(C)=O)c(F)c1", "Inhibition": 4.67}
{"smiles": "COc1cn(C)c(C(=O)NCc2ccco2)cc1=O", "Inhibition": 21.6}
{"smiles": "CC(=O)c1ccc(CNc2nccnc2C#N)nc1C", "Inhibition": 14.58}
{"smiles": "Cc1nc(C2CCN(C(=O)c3cn[nH]c3)CC2)no1", "Inhibition": -1.22}
{"smiles": "NC1CCC(NC(=O)c2ccnc(C3CC3)n2)CC1", "note": "(stereo not drawn)", "Inhibition": 4.44}
{"smiles": "CN1CCC(CCNS(C)(=O)=O)CC1", "Inhibition": -4.45}
{"smiles": "CCCc1noc(C(C)Nc2cccc(C(N)=O)c2)n1", "note": "(stereo not drawn)", "Inhibition": 24.66}
{"smiles": "O=S1(=O)CCC(NCc2csc(-c3ccccn3)n2)C1", "note": "(stereo not drawn)", "Inhibition": 17.32}
{"smiles": "CCC1CN(Cc2ccnc(N)c2)CCO1", "note": "(stereo not drawn)", "Inhibition": 4.62}
{"smiles": "COCCNC(=O)CNC(=O)c1cc(C)cc(C)c1Br", "Inhibition": 7.79}
{"smiles": "CNCCCNC(=O)CCc1ccsc1", "Inhibition": -24.67}
{"smiles": "CCC(C)NC(=O)NCc1ccc(-n2ccnc2)nc1", "note": "(stereo not drawn)", "Inhibition": 14.1}
{"smiles": "CN1CCN(C(=O)C2COc3ccccc3O2)CC1=O", "note": "(stereo not drawn)", "Inhibition": 3.72}
{"smiles": "Cc1ccccc1CNc1nnc(CO)s1", "Inhibition": 26.98}
{"smiles": "CC1(CO)COCCN1Cc1ccccc1", "note": "(stereo not drawn)", "Inhibition": 11.96}
{"smiles": "Cc1cccc(C(=O)Nc2nnn(C)n2)c1", "Inhibition": 2.82}
{"smiles": "Cc1n[nH]c(C)c1S(=O)(=O)N1CCN(C)CC1", "Inhibition": 33.93}
{"smiles": "CCNC(=O)Nc1c[nH]nc1C1CCCNC1", "note": "(stereo not drawn)", "Inhibition": 15.62}
{"smiles": "NS(=O)(=O)NCC1CCCN(CCC2CCCC2)C1", "note": "(stereo not drawn)", "Inhibition": 13.03}
{"smiles": "Cc1nc(CN2CCC(O)(CN3CCCC3)CC2)c[nH]1", "Inhibition": 20.39}
{"smiles": "O=C(C1CCCO1)N1CCN(c2cc(Br)ccn2)CC1", "note": "(stereo not drawn)", "Inhibition": 3.3}
{"smiles": "c1ccc(-c2nc3c([nH]2)CCNC3)cc1", "Inhibition": 7.84}
{"smiles": "CNC(=O)CN1CCCC(CO)(CC=C(C)C)C1", "note": "(stereo not drawn)", "Inhibition": 20.92}
{"smiles": "N#Cc1ccc(CN2CCC3(CCC3O)CC2)cc1", "note": "(stereo not drawn)", "Inhibition": 20.3}
{"smiles": "Cc1ocnc1C(=O)NCCNC(=O)c1cccnc1", "Inhibition": 1.53}
